From PubChem BioAssay (EPA / NIEHS) come the findings set out here.

Active and inactive are the calls of the source. The calls were made as follows: active = hit-call score of the fitted dose curve at least 0.9, where 1 is the maximum; inactive = score below 0.9.

For the assay, the target named is Paired box protein Pax-6 (Homo sapiens) (UniProt P26367). Kind of assay: ATG_Pax6_CIS: Attagene CIS-FACTORIAL HepG2 Assay for human Paired Box 6 (PAX6) (AID 2282956). As to conditions: HepG2 CIS-FACTORIAL PAX6 reporter transcription, RNA readout; actives raise or lower the signal. As to the method: ATG_CIS is a cell-based, multiplexed-readout assay that uses HepG2, a human liver cell line, with measurements taken at 24 hours after chemical dosing in a 24-well plate.ATG_Pax6_CIS is one of 52 assay component(s) measured or calculated from the ATG_CIS assay. It is designed to make measurements of mRNA induction, a form of inducible reporter, as detected with fluorescence intensity signals by Reverse transcription polymerase chain reaction (RT-PCR) and Capillary electrophoresis technology.Data from the assay component ATG_Pax6_CIS was analyzed into 1 assay endpoint. This assay endpoint, ATG_Pax6_CIS, was analyzed with bidirectional fitting relative to DMSO as the negative control and baseline of activity. Using a type of inducible reporter, measures of mRNA for gain or loss-of-signal activity can be used to understand the reporter gene at the transcription factor-level as they relate to the gene PAX6. Furthermore, this assay endpoint can be referred to as a primary readout, because this assay has produced multiple assay endpoints where this one serves a reporter gene function. To generalize the intended target to other relatable targets, this assay endpoint is annotated to the dna binding intended target family, where the subfamily is paired box protein.
Sequence of Paired box protein Pax-6 (Homo sapiens) (P26367 whole entry, looked up): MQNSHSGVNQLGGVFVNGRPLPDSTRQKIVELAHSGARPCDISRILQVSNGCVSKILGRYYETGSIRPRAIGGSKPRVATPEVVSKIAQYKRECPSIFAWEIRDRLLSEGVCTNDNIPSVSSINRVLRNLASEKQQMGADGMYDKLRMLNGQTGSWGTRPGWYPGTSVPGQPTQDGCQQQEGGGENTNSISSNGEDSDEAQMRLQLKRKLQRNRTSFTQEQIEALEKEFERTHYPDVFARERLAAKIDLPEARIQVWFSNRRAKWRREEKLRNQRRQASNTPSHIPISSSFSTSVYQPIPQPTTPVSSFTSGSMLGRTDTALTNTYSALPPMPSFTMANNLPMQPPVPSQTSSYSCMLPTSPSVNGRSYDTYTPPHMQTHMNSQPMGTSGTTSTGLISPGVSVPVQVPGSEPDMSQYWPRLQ
Human liver HepG2 cells are transiently transfected with multiple reporter transcription units (MRTUs) in 6-well plates using FuGene 6 reagent (Roche; 3 ml FuGene/1 mg DNA). The MRTU constructs are regulated by a cis-regulating element (promoter). […] A major difference between the CIS and TRANS system is that in CIS activities of endogenous TFs are measured, whereas the TRANS assay evaluates changes in activities of exogenous, chimeric NR-Gal4 proteins. […] At the end of 24 hour incubation, total RNA was isolated using TriZol reagent (Invitrogen). The isolated RNA is then reverse-transcribed using oligo(dT) primer and Mo-MLV reverse transcriptase (Invitrogen) with DNAse I (Ambion) treatment for 30 min. The one-tenth of the produced cDNA was amplified by PCR using Taq DNA polymerase (Invitrogen) and two reporter sequence-specific primers. The PCR products were fluorescently labeled by primer extension with 6-arboxyfluorescein (6-FAM) 5'-labeled reporter sequence-specific primer (2 min at 95 C, 20 s at 68 C and 10 min at 72 C) and these products were digested with 5U of HpaI (New England Biolabs) for 2h at 37 C. The fragments were purified using Qiaquick PCR columns (Qiagen), analyzed on an ABI 3130xL genetic analyzer (Applied Biosystems) with peak positions identified by using a set of X-rhodamine (ROX)-labeled MapMarker1000 molecular weight standards (BioVentures). The raw capillary electrophoresis data was processed using Attagraph software (Attagene).
Take `C=CC(C)(O)CCC=C(C)CCC=C(C)C` (stereo not given): the half-maximal activity concentration (AC50) (in general, the concentration at which the activity in the assay is half-maximal) is 134 µM (active).

As to `CC(C)=CCO`, the compound was classed as inactive.

Regarding `Cc1c(N(C)C)c(=O)n(-c2ccccc2)n1C`, the compound was classed as inactive.

`COc1c(Cl)c(Cl)c(Cl)c(Cl)c1Cl`: the compound was classed as inactive.

For the compound `Nc1ccc(F)c([N+](=O)[O-])c1`, the call was inactive.

Regarding `CC1=CC(=O)NS(=O)(=O)O1`, the outcome was inactive.

Take `CCCCO`: the compound was called inactive.

`O=c1cc(-c2ccccc2)oc2cc(O)cc(O)c12`: the outcome was inactive.

Regarding `CC1(C)C(=O)N(Br)C(=O)N1Cl`, the compound was classed as inactive.

On to `O=Cc1ccc(Cl)c([N+](=O)[O-])c1`, for which the concentration at half-maximal activity (AC50) is 91.2 µM (active).

As for `Cc1ccc(S)cc1`, the outcome was inactive.

Take `O=C(O)c1cn(-c2ccc(F)cc2)c2cc(N3CCNCC3)c(F)cc2c1=O`: the outcome was inactive.

`C=COCCOCCOCCOC=C`: the call was inactive.

`O=C1O[C@@H]2[C@@H](O)[C@H](O)O[C@@H]2[C@H]1O`: the compound was classed as inactive.

With `CC(C)CCCCCCCOC(=O)c1ccc(C(=O)OCCCCCCCC(C)C)c(C(=O)OCCCCCCCC(C)C)c1`, the compound was classed as inactive.

As for `O=C1CCc2ccccc2O1`, the result was inactive.

Consider `Cc1cccc(Nc2ccccc2C(=O)O)c1C`, for which the call was inactive.

As to `OCCN1CCNCC1`, the outcome was inactive.

Take `C=C(C)C(=O)O`: the result was inactive.

For the compound `CO[Si](C)(OC)c1ccccc1`, the result was inactive.

Take `c1cc(C(c2ccc(OCC3CO3)cc2)c2ccc(OCC3CO3)cc2)ccc1OCC1CO1` (stereo not given): the AC50 was 9.85 µM (active).

As for `CCCCN`, the compound was classed as inactive.

For the compound `O=C(O)c1ccc([N+](=O)[O-])cc1`, the compound was classed as inactive.

In the case of `CCCCCCCCCCCCCCCC(=O)OC[C@H](O)[C@H]1OC(=O)C(O)=C1O`, the result was inactive.

`CC1(C)CCC(C)(C)c2cc(C(=O)Nc3ccc(C(=O)O)cc3)ccc21`: the AC50 was 85 µM (active).

On to `CC1CC(OC(=O)c2ccccc2O)CC(C)(C)C1` (stereo not given), for which the call was inactive.

As for `CC(C)(CO)[N+](=O)[O-]`, the result was inactive.

`Nc1nc2ccc([N+](=O)[O-])cc2s1`: the compound was classed as inactive.

As for `CC(=O)c1c(C)cc(C(C)(C)C)cc1C`, the compound was classed as inactive.

Turning to `COc1ccc(OC)c(OC)c1`, the call was inactive.

For `Cc1ccc(C(C)C)cc1O`, the call was inactive.

For the compound `CCCC/C=C\CCCCCCCCCC=O`, the result was inactive.

Take `Nc1ccc(S(=O)(=O)O)c(N)c1`: the outcome was inactive.

For `CC(=O)C(C)=O`, the outcome was inactive.

Turning to `CCCC(=O)c1cc(O)c(O)cc1O`, the outcome was inactive.

`CC(=O)O[C@H](CC(=O)[O-])C[N+](C)(C)C`: the compound was called inactive.

As for `CNCCCC12CCC(c3ccccc31)c1ccccc12`, the AC50 was 17.4 µM (active).

`NC(=O)c1ccccc1Cl`: the AC50 is 65 µM (active).

Regarding `NC(=O)NC1NC(=O)NC1=O` (stereo not given), the compound was classed as inactive.

Regarding `O=c1[nH]nnc2ccccc12`, the compound was classed as inactive.
